# Experimental data from PubChem BioAssay AID1851 (National Center for Advancing Translational Sciences (NCATS), 2009).
# Among all 16,000 compounds or so, about 5,700 (36%) were called active. Not shown: some 24% with an inconclusive outcome. This is one part of the list. Values without a mark were called inactive. The call rests on the fitted dose curve; in most records, active means well fitted curve in the direction sought with a large enough effect; inconclusive means small, poorly fitted or top-dose-only effect, or effect the other way; inactive means no such curve, though single readings can be large or run the other way.
# Molecular target: Cytochrome P450 1A2 (Homo sapiens) (UniProt P05177)
# Experiment: Cytochrome panel assay with activity outcomes
# Conditions: recombinant CYP, pro-luciferin dealkylation, luminescence, p450-cyp1a2; series mostly up to 57.1 µM; activity, negative = inhibition: at the top concentration
# On the % scale 0 is the no-effect control and ±100 the full control effect.
# Chain of Cytochrome P450 1A2 (Homo sapiens) (P05177 whole entry, looked up): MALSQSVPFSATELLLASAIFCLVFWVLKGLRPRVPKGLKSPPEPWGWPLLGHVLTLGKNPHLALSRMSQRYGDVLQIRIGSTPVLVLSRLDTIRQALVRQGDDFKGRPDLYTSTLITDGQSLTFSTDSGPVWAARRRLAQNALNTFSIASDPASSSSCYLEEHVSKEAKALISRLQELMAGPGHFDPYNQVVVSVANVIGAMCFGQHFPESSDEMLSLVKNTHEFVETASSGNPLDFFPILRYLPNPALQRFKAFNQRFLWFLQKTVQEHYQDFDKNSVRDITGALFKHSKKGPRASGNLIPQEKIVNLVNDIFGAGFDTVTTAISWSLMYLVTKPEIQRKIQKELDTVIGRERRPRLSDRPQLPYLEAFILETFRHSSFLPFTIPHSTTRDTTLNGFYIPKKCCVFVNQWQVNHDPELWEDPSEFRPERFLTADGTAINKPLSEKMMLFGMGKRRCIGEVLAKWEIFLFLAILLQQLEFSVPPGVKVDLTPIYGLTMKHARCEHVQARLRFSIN
SMILES,"activity, negative = inhibition",AC50
CC1CC(=O)c2cnc(N)nc2C1 (configuration not stated),-10.4%,
CCN1C(=O)[C@H]2[C@H]3[C@H](O)[C@H](O)C/C(=N/OCC(C)C)[C@@H]3CC[C@@H]2C1=O,-10.8% [at 11.4 µM],
Cc1cccc(C)c1NC(=O)C[N+](C)(C)C,0.715%,
CN1CCN(C(c2ccccc2)c2ccccc2)CC1,-3.57% [at 25.6 µM],
COCCn1c(Cc2ccccc2)nnc1SCc1nc2ccccc2c(=O)[nH]1,-4.28%,
Cc1ccc(OCC(=O)Nc2ccc(Cl)cc2)c(-n2nc3ccccc3n2)c1,,3550 nM (active)
Cc1nc(SCC(=O)c2ccc(F)cc2)c([N+](=O)[O-])[nH]1,,6310 nM (active)
O=C(Oc1ccccc1)N1CCC2(CCCN(c3ccc(-c4ccccc4)cc3)C2)CC1,10.2%,
Fc1ccc2c(c1)C1C=CCC1C(c1cc3c(cc1Br)OCO3)N2 (configuration not stated),,891 nM (active)
N#C/C(=C\c1ccc(Cl)cc1)c1nc2ncccc2[nH]1,,2000 nM (active)
CON(C)C(=O)c1nnc2c(n1)[nH]c1ccccc12,1.4% [at 11.4 µM],
CO/N=C/c1ccc(N2CCN(C(=O)c3ccc(Cl)cc3Cl)CC2)c([N+](=O)[O-])c1,-16.1%,
FC(F)(F)c1cc(-c2ccco2)nc(NCCc2ccccc2)n1,,2820 nM (active)
CC(C)[C@H](N)c1nnc(SCc2ccc(Cl)cc2)o1,,794 nM (active)
Clc1ccc(C(c2ccc(Cl)cc2)n2cc[n+](C[C@@H](OCc3ccc(Cl)cc3Cl)c3ccc(Cl)cc3Cl)c2)cc1,,31600 nM (active)
COc1ccc([N+](=O)[O-])cc1NCc1ccccc1C,,2820 nM (active)
COCC(=O)Nc1ccc(-c2cn3cccnc3n2)cc1,,7080 nM (active)
COc1cccc(-c2nc(NCc3ccccc3OC)c3ccccc3n2)c1,,631 nM (active)
COc1ccc(OC)c(-c2cc(C(=O)O)c3cc4ccccc4cc3n2)c1,-21.4% [at 2.29 µM],
C=CC[C@@H]1C=C[C@H](O/N=C(\C)CCN2CCc3nc(CC)c(CC)cc3C2)[C@H](CO)O1,-3.35% [at 11.4 µM],
c1c[nH]c(CN2CCOCC2)n1,6.41% [at 11.4 µM],

SMILES,"activity, negative = inhibition",AC50
COc1ccccc1CCn1c(=O)c(-c2cccc(Cl)c2)nc2cncnc21,,316 nM (active)
CCC(C(=O)NC(C)(C)C)N(C(=O)Cn1nnc(-c2cccs2)n1)c1cnc2ccccc2c1 (configuration not stated),-18.4%,
COCCCNC(=O)/C=C/c1ccc(Cl)cc1,,7080 nM (active)
O=c1nc(-c2ccccc2)n(-c2ccccc2)c2ncccc12,-20.5%,
Cc1oc(-c2ccccc2)cc1C(=O)Nc1ccc(N(C)C)cc1,,1410 nM (active)
CCCc1nnc(SCC(=O)N2CCCCC2)n1CCCOC,-23.7%,
FC(F)(F)c1ccccc1-c1cc(N2CCNCC2)ncn1,,5010 nM (active)
COCCNc1nc(-c2ccccc2Cl)nc2ccccc12,,126 nM (active)
CC(=O)OC[C@@H]1O[C@@H](O/N=C2/C[C@@H](O)[C@@H](O)[C@@H]3[C@@H]4C(=O)N(Cc5ccc6c(c5)OCO6)C(=O)[C@H]4CC[C@@H]23)[C@H](OC(C)=O)[C@H](OC(C)=O)[C@@H]1OC(C)=O,-15% [at 11.4 µM],
Cc1cc([N+](=O)[O-])ccc1NCc1ccccc1,,2820 nM (active)
C[C@H](NC(=O)/C(C#N)=C/c1ccc(O)c(O)c1)c1ccccc1,,15800 nM (active)
CCOC(=O)c1ccc(Nc2nc(-c3cccnc3)nc3ccccc23)cc1,,6310 nM (active)
COc1cc(/C=C(\C#N)C(=O)c2ccc(O)c(O)c2)cc(I)c1O,,15800 nM (active)
CC(C)NC(=O)N1CCCC2(CCN(C(=O)c3cccn3C)CC2)C1,-12.4%,
COCCN1CN=C(Nc2nc3ccccc3s2)NC1,-46.1%,
CCCCn1c(=N)n(CC(=O)c2ccco2)c2ccccc21,,8910 nM (active)
CCOC(=O)C1=NNC2(c3ccc(Cl)cc3)C(=O)N(c3cc(C)cc(C)c3)C(=O)C12 (configuration not stated),-0.857%,
Cc1cc(C)c2c(-n3cccc3)nn(CC#N)c2n1,,2510 nM (active)
CC1Cc2ccccc2N1C(=O)c1cc2c(=O)n3ccccc3nc2n1C (configuration not stated),,3160 nM (active)
CNc1nc(-c2cccc(C#N)c2)nc2ccccc12,,79.4 nM (active)
CCCCC(=O)Nc1ccc(C(=O)NNC(=O)CCc2ccccc2)cc1,0.428%,

SMILES,"activity, negative = inhibition",AC50
CC(Oc1ccc(Cl)cc1)c1ccnn1S(=O)(=O)c1ccccc1 (configuration not stated),,15800 nM (active)
NS(=O)(=O)c1ccc(N=Nc2ccc(O)c(C(=O)O)c2)cc1,-20.9% [at 11.4 µM],
C[N+]1(C)CCc2cc3c(cc2[C@@H]1[C@@H]1C(=O)Oc2c1ccc1c2OCO1)OCO3,,1260 nM (active)
CCOC(=O)CSC1=NC(=O)/C(=C\c2ccc(Cl)cc2)S1,,3550 nM (active)
O=C(c1ccccc1)N1CCSC1=S,,14100 nM (active)
COc1ccc(C(=O)N2CCC3(CC2)CN(Cc2ccc(C#N)cc2)C3)cc1,-8.04%,
CC(C)CC1NC(=S)N(C2CCCCC2)C1=O (configuration not stated),-15.6%,
O=[N+]([O-])c1ccc(CSc2ncnc3c2ncn3[C@@H]2O[C@@H](CO)[C@@H](O)[C@H]2O)cc1,-12.3%,
Cn1c(=O)c(-c2ccccc2)nc2cncnc21,,631 nM (active)
O=c1n(-c2ccccc2)c(=O)n2n1CC[C@H]1/C(=N\OCc3ccccc3)[C@H]3O[C@@H]3[C@@H](O)[C@@H]12,-12.4% [at 11.4 µM],
CN(C)CCCn1cnc2cc(Cl)c(Cl)cc21,-19.9% [at 2.29 µM],
O=c1[nH]c(=S)c2[nH]c(=O)n(-c3ccccc3)c2[nH]1,-1.84% [at 11.4 µM],
Cn1c(=O)c(-c2ccccc2)nc2cnc(Oc3ccccc3)nc21,,2000 nM (active)
Cn1c(SCc2nc3ccccc3n2CCO)nc2ccccc21,,10000 nM (active)
COCCn1nc2cc(C(=O)NCC34CC5CC(CC(C5)C3)C4)ccc2c1OC,-21.7%,
N#Cc1nc(-c2cccs2)oc1NCc1ccccc1,,1120 nM (active)
c1ccc2c(Nc3ccncc3)nc(-c3ccoc3)nc2c1,,158 nM (active)
CC(C)OC(=O)c1cc2ccccc2oc1=O,,447 nM (active)
COc1ccc2[nH]cc(CCNc3ncnc4ccc(-c5cccnc5)cc34)c2c1,,79.4 nM (active)
O=C1[C@@H]2[C@@H]3C=C[C@H]([C@@H]2C(=O)N1CN1CCSCC1)[C@@H]1[C@@H]2C(=O)N(CN4CCSCC4)C(=O)[C@@H]2[C@H]31,-13.4% [at 11.4 µM],
